Screens: PubChem BioAssay, National Center for Advancing Translational Sciences (NCATS)
A549 tox-1 = Nrf2 qHTS screen for inhibitors: counterscreen for cytotoxicity; Potency, µM (series often up to 46 µM), inactives show at the highest dose activity change, negative = cytotoxicity, hits mostly inhibitors; actives 0.16% (n = 390,000); A549 ARE-Fluc cells, CellTiter-Fluor viability, 18-24 h; note: % is set by controls: 0 for no effect and ±100 for the full control effect
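A549 ARE_Fluc cells in 5% FBS OPTI-MEM were exposed to compounds in concentration-response for 18-24 h at 37 deg C. Viability was read by CellTiter-Fluor fluorescence (Ex 405/Em 525) after 30 min, before the luciferase read.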
Nrf2 activator = qHTS of Nrf2 Activators; Potency, µM (top dose mostly 46.1 µM), inactives show at the highest dose activation, usual class: activators; AREc32 ARE-luciferase reporter (MCF7-derived line), luminescence, 24 h; actives 0.31% (n = 410,000); note: % of control where 0% means no effect; nearly all actives have a fitted effect of over 65% in size
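ARE-driven firefly luciferase activity in AREc32 cells measured after a 24 hr compound exposure at 37 deg C, using Steady-Glo reagent and a 30 min room-temperature hold.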
ATXN2 expr inh = Primary qHTS for Inhibitors of ATXN expression | HEK-293 ATXN2-luciferase reporter, luminescence, 24 h | Potency, µM (top dose mostly 57 µM), without a hit: top-dose activity change, negative = inhibition, most hits filed as inhibitors | actives 0.72% (n = 360,000) | AID 1745845, 2022; note: % is set by controls: 0 for no effect and ±100 for the full control effect; nearly all actives have a fitted effect of over 55% in size
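ATXN2-luciferase reporter cells (luciferase flanked by upstream and downstream ATXN2 gene portions) were treated 24 h at 37 °C with compounds at up to 57 uM. SteadyGlo luminescence gave expression; GF-AFC fluorescence gave viability.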
ATXN viability = Viability Counterscreen for Primary qHTS for Inhibitors of ATXN expression | AID 651635, 2014 | S2 cells (HEK-293 line with an ATXN2-luciferase reporter) viability, CellTiter-Fluor protease fluorescence, 24 h | actives 0.49% (n = 400,000) | Potency, µM (titrated, usually from 56.7 µM), actives largely listed as cytotoxic; note: nearly all actives have a fitted effect of over 40% in size
Nrf2 inh = Nrf2 qHTS screen for inhibitors; actives 2.1% (n = 360,000); Potency, µM (doses to about 46 µM), inactives show top-dose activity change, negative = inhibition, most hits filed as inhibitors; A549 ARE-Fluc reporter, luciferase luminescence, 18-24 h; note: % is set by controls: 0 for no effect and ±100 for the full control effect; nearly all actives have a fitted effect of over 60% in size
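Nrf2 function is reported as luminescence of an ARE-controlled luciferase in A549 cells. Compounds were tested at several concentrations, and a CellTiter-Fluor read on the same wells flagged cytotoxicity.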
FLuc enzyme inh = Nrf2 qHTS screen for inhibitors: Purified Fluc Biochemical Counterscreen for Hit Validation. Potency, µM (series often up to 57.5 µM), without a hit: at the highest dose activity change, negative = inhibition, most hits filed as inhibitors. actives 4% (n = 1,400). shares compounds with Nrf2 inh. AID 720522, 2013. purified firefly luciferase, luminescence inhibition; note: % is set by controls: 0 for no effect and ±100 for the full control effect; nearly all actives have a fitted effect of over 65% in size
Target sequence (P08659 whole entry, looked up): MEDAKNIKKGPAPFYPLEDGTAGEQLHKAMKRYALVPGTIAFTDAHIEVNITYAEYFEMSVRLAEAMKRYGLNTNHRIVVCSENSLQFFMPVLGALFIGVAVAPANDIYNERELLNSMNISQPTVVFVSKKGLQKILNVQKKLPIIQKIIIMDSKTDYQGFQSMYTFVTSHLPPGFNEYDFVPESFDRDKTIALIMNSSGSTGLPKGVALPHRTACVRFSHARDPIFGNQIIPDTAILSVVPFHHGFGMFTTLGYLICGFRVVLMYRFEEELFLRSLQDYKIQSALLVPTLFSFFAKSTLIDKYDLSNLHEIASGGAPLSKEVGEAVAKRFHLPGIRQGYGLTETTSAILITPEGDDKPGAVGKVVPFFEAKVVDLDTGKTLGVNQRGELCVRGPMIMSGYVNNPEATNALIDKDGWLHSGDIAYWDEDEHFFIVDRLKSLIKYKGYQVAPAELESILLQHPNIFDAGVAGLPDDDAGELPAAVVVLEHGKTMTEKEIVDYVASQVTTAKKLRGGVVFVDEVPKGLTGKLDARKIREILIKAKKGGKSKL
A549 tox-2 = Nrf2 qHTS screen for inhibitors: A549 ARE-Fluc Cytotoxicity Counterscreen for Hit Validation | AID 720523, 2013 | shares compounds with Nrf2 inh | actives 2% (n = 1,400) | Potency, µM (top dose mostly 46.1 µM), for the others: at the highest dose activity change, negative = cytotoxicity, actives largely listed as inhibitors | A549 ARE-Fluc cells, cytotoxicity counterscreen;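 note: cells exposed to compounds for 18 to 24 hours; % is set by controls: 0 for no effect and ±100 for the full control effect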
ARE-Fluc inh = Nrf2 qHTS screen for inhibitors: Nrf2 A549 ARE-Fluc Confirmation Assay for Hit Validation | shares compounds with Nrf2 inh | A549 ARE-firefly luciferase reporter, luminescence | Potency, µM (series often up to 46.1 µM), for the others: at the highest dose activity change, negative = inhibition, most hits filed as inhibitors | actives 74% (n = 1,400); note: % is set by controls: 0 for no effect and ±100 for the full control effect; nearly all actives have a fitted effect of over 65% in size
The depositor's hits bear a star; i = inactive; ? = inconclusive; · = no result given; [ ] = dose if it differs, or a comment. A selection: hits, their analogues and other compounds. The true share with any hit is near 2.9%. Calls come from the whole dose curve; as a rule, active = well fitted curve in the direction sought with a large enough effect; inconclusive = small, poorly fitted or top-dose-only effect, or another doubt; inactive = no such curve, though single readings can be large; an effect the other way counts as inactive or inconclusive. Potency is the fitted concentration of half-maximal effect.

SMILES	A549 tox-1	Nrf2 activator	ATXN2 expr inh	ATXN viability	Nrf2 inh	FLuc enzyme inh	A549 tox-2	ARE-Fluc inh
Cc1cc2[nH]c3c(c[n+](C)c4ccccc34)c2cc1C	?	-2%	?	·	5.8µM*	1%	7%	7.3µM*
CCCCc1c(-c2ccc(OC)c(OC)c2)ncn1CCc1ccccc1OC	·	-1%	?	·	·	·	·	·
O=C(COC(=O)CCN1C(=O)c2ccccc2C1=O)Nc1ccccc1[N+](=O)[O-]	6%	-1%	-5%	i	12%	·	·	·
Cc1ncc(CN2CCN(C3CCCC3)C(CCO)C2)s1 (stereo not drawn)	1%	-1%	-1%	i	5%	·	·	·
CCc1nc2c(OCc3ccc(C(F)(F)F)cc3)cccn2c1N(C)C(C)=O	·	4%	-15%	i	·	·	·	·
COc1ccc2c(c1)/C(=C\c1cccc(/C=C3/C(=O)Nc4ccc(OC)cc43)n1)C(=O)N2	-29%	7%	3.2µM*	·	8.2µM*	?	-16%	?
Cc1ccc(S(=O)(=O)N2CCC(C(=O)Nc3ccc(C)c(Cl)c3)CC2)cc1	-14%	8%	·	·	?	-2%	-16%	7.3µM*
Oc1cccc2c(CC(O)c3c[nH]c4ccccc34)ccnc12 (stereo not drawn)	·	·	·	·	·	-15%	-29%	4.1µM*
O=C1c2cccc3cc([N+](=O)[O-])cc(c23)C(=O)N1CCN1CCCC1	?	-2%	?	i	1.8µM*	-1%	?	?
CC(CC(=O)Nc1ccc(Cl)c(S(=O)(=O)N2CCOCC2)c1)c1ccccc1 (stereo not drawn)	-19%	2%	-29%	?	7.3µM*	-1%	-4%	3.3µM*
CN(C)c1ccc(/C=C/C(=O)c2ccc(O)cc2)cc1	4%	17%	42%	i	5.2µM*	0.21µM*	1%	2.3µM*
COc1cc2c(NC3CCN(C(C)C)CC3)nc(N3CCCN(C)CC3)nc2cc1OCCCN(C)C	·	·	·	·	·	-1%	?	1.6µM*
Cc1c(C(C)NC(=O)c2cc(COc3cccc4cnccc34)on2)cnn1C (stereo not drawn)	-17%	0%	·	i	8.2µM*	-14%	1%	7.3µM*
O=S(=O)(c1cccs1)N1CCN(c2ccc(O)cc2)CC1	-8%	8%	?	?	?	-21%	?	1.8µM*
COc1ccc(NC(=O)c2ccc3c(c2)NC(=O)CS3)cc1S(=O)(=O)Nc1ccc(Br)cc1	2%	-1%	·	i	-30%	·	·	·
COc1cc(SC)ccc1C(=O)Nc1cccc(C)n1	4%	1%	9%	i	?	·	·	·
CN(CC(=O)Nc1ccccc1)CC(=O)Nc1ccc(F)cc1	-2%	0%	5%	i	-5%	·	·	·
Nc1ncnc2c1ncn2CCOc1ccccc1	-3%	3%	13%	i	17%	·	·	·
Cc1ccc(S(=O)(=O)NCc2ccc(C(=O)N3CCN(c4ccc([N+](=O)[O-])cc4)CC3)cc2)cc1	?	9%	·	?	5.2µM*	-1%	-21%	5.8µM*
C[C@]12CCC(=O)C=C1CC[C@@H]1[C@@H]2[C@@H](O)C[C@@]2(C)[C@H]1CC[C@]2(O)C(=O)CO	1%	1%	1%	i	0.029µM*	3%	?	0.29µM*
C(#CSCc1ccccc1)SCc1ccccc1	·	3%	·	i	·	·	·	·
O=C(N/N=C/c1cc([N+](=O)[O-])ccc1Cl)c1cc(-c2ccccc2)nc2ccccc12	0%	0%	-4%	i	4%	·	·	·
Cc1sc2ncn(CC(=O)N3CCN(c4ccc(F)cc4)CC3)c(=O)c2c1S(=O)(=O)N1CCC(C)CC1	-10%	-1%	-18%	?	-2%[9.27 µM]	·	·	·
COc1ccc(OC)c(C(C)NC(=O)Nc2cccc(C(C)=O)c2)c1 (stereo not drawn)	-4%	0%	·	?	6%	·	·	·
COc1cc(C#Cc2c(-c3cncn3C)n(C)c3ccc(-c4cc(OC)c(OC)c(OC)c4)cc23)cc(OC)c1	-13%	-4%	?	i	?	·	·	·
SMILES	A549 tox-1	Nrf2 activator	ATXN2 expr inh	ATXN viability	Nrf2 inh	FLuc enzyme inh	A549 tox-2	ARE-Fluc inh
CCOC(=O)c1[nH]c2ccc(Cl)cc2c1NC(=O)/C=C/c1ccc2c(c1)OCO2	-23%	0%	?	·	5.2µM*	0%	-27%	4.1µM*
CCN(CC)c1ccc(Nc2nc(N3CCOCC3)c3ccccc3n2)cc1	?	3%	-35%	i	6.5µM*	?	-11%	12µM*
CCOC(=O)C(C)Oc1ccc(NC(=O)C(Cl)(Cl)Cl)cc1 (stereo not drawn)	3%	0%	-14%	i	2%	·	·	·
O=C(O)Cn1cnc2c(OCc3ccccc3)ncnc21	2%	-1%	6%	i	-2%	·	·	·
O=C(Nc1ccc(N2CCOCC2)cc1)c1ccc(Cl)c(S(=O)(=O)N2CCCCC2)c1	-7%	0%	·	?	4.1µM*	-2%	-3%	5.2µM*
O=C(NCC(c1ccco1)N1CCCC1)c1ccc(Cl)c(S(=O)(=O)N2CCc3ccccc32)c1 (stereo not drawn)	8.2µM*	7%	-26%	?	1.3µM*	-14%	-29%	·
Cc1ccc(-n2c(-c3ccccc3)c[n+]3c2CCC3)cc1	?	0%	-2%[11.3 µM]	?	5.8µM*	0%	-6%	6.5µM*
CC1C(=O)OC2C1CCC1(C)CCC(=O)C(C)C21 (stereo not drawn)	9%	0%	-18%	?	-11%	·	·	·
O=S(=O)(N/N=C1/CC(c2ccccc2)Oc2ccccc21)c1ccc(Br)cc1 (stereo not drawn)	?	8%	-2%	i	8.2µM*	?	-7%	·
O=C(Nc1scc(-c2ccccc2)c1C(=O)O)c1ccccc1F	-2%	0%[9.22 µM]	7%	i	-5%	·	·	·
COCC(C)n1c(-c2ccc3c(c2)NC(=O)CO3)csc1=Nc1ccc(OC(F)F)cc1 (stereo not drawn)	?	12%	-39%	i	10µM*	0%	-26%	9.2µM*
